tim10-1 inh: tim10-1 yeast growth inhibition | 2.2% of 330,000 active | S. cerevisiae tim10-1 ts strain growth, BacTiter-Glo, 24 h | inhibition, % at 20 µM;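 active = inhibition of at least 40%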;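 note: mutant grown at 25 °C; 0% = DMSO wells with yeast and 100% = wells holding no yeast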
Mdm2 MdmX PPI: inhibitors of human Mdm2/MdmX interaction; inhibition, % at 8 µM; O15151+Q00987; 3% of 330,000 active; SaOS-2 split-luciferase Mdm2/MdmX complementation, luminescence;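 active = inhibition of at least 50% at 8 µM in the primary screen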
Target sequence (O15151 whole entry, looked up): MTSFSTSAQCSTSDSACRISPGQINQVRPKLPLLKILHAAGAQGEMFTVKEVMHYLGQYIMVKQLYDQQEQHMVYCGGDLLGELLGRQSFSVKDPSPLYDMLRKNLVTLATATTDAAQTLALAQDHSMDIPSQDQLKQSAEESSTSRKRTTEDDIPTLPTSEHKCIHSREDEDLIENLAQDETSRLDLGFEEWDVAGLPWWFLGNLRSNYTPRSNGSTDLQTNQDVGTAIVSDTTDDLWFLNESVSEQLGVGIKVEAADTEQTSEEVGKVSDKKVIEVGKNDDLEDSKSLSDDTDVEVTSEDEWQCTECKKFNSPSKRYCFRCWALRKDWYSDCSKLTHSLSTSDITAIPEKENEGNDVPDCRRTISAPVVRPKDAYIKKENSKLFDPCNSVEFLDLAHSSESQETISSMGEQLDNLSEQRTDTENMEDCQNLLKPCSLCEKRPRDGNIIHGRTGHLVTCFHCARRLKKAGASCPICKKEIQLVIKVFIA
Target sequence (Q00987 whole entry, looked up): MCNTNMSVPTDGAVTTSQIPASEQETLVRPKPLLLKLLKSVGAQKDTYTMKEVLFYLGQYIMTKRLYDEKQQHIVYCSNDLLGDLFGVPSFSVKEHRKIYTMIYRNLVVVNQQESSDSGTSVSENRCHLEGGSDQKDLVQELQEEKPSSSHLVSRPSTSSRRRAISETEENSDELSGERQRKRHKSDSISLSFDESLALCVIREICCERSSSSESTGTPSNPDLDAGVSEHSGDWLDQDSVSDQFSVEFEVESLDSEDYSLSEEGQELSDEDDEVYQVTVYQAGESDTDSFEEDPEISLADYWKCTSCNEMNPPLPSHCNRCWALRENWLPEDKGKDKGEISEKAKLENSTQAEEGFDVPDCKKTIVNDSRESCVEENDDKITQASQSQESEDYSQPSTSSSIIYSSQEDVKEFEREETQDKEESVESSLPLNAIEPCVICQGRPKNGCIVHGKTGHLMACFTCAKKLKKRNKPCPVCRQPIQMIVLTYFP
MPTP block: permeability transition pore inhibition; AID 602449; isolated mouse mitochondria, Ca2+ swelling absorbance, 30 min; inhibition, % at 10 µM; 1.4% of 360,000 active;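 active = inhibition of 50% or more, scaled per plate between neutral and stimulator controls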;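 note: 0% = DMSO wells given calcium and 100% = 1 mM EGTA wells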
TIM10 inh: inhibits growth of TIM10 yeast strain; S. cerevisiae TIM10 strain growth, BacTiter-Glo luminescence, 24 h; 1.4% of 330,000 active; inhibition, % at 10 µM;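 active = inhibition of 40% or more at the single tested concentration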;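 note: wild-type TIM10 isogenic control strain grown at permissive 25 °C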
tim23-1 inh: growth inhibitors of tim23-1 mutant yeast | S. cerevisiae tim23-1 growth, BacTiter-Glo luminescence, 24 h | inhibition, % at 20 µM | 1.3% of 330,000 active | AID 463212;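 active = growth inhibition of the mutant yeast at or above 50%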;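 note: temperature-sensitive mutant grown at 25 °C; plate controls were DMSO-treated mutant yeast for no effect and medium wells lacking yeast for full effect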
tim23-1 conf: confirmation of tim23-1 mutant yeast growth inhibitors. inhibition, % at 20 µM. 83% of 4,400 active. S. cerevisiae tim23-1 growth, BacTiter-Glo luminescence, 24 h. AID 463218. shares compounds with tim23-1 inh;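 active = inhibition above about 39% in either of two replicate wells at 20 µM, limit read from the data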;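 note: temperature-sensitive tim23-1 mutant grown at 25 °C; 0% = DMSO wells with yeast and 100% = medium wells without yeast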
Mdm2-MdmX conf: human Mdm2/MdmX binding inhibition, confirmed | inhibition, % at 8 µM | shares compounds with Mdm2 MdmX PPI | luminescent assay | 55% of 10,000 active; in the data active = inhibition above about 40%
FLuc counter: full-length luciferase inhibition in Mdm2/MdmX counter-screen. shares compounds with Mdm2 MdmX PPI. SaOS-2 full-length luciferase counterscreen, luminescence. inhibition, % at 8 µM. 77% of 6,200 active. AID 504607;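 active = mean inhibition at 8 µM reaching about 37%, which flags the compound as non-specific, limit read from the data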;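 note: p53-null SaOS-2 cells with luciferase driven by a doxycycline-inducible promoter; compound on cells about two nights before reading with doxycycline added after day one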
Numbers without * were called inactive; . = no result shown. The list is not random: actives were taken first. Their share in the collection is about 6.3%.

SMILES	tim10-1 inh	Mdm2 MdmX PPI	MPTP block	TIM10 inh	tim23-1 inh	tim23-1 conf	Mdm2-MdmX conf	others
COC1=CC(=O)c2ccccc2C1=O	38	51*	-2	25	78*	79*	11
O=C(COC(=O)c1cncc(Br)c1)NC1CCCCC1	-1	12	0	-22	1	.	.
CC(=O)OCC(=O)[C@@]1(O)[C@H](C)C[C@H]2[C@@H]3CCC4=CC(=O)C=C[C@]4(C)[C@@]3(F)[C@@H](O)C[C@@]21C	-22	8	-2	0	3	.	.
CSc1ncnc2c1ncn2CCCNCc1ccc(C)o1	.	.	1	.	.	.	.
CCCC(=O)NC(c1ccccc1Cl)c1ccc2cccnc2c1O (centres undefined)	4	87*	3	-22	50*	53*	89*	FLuc counter=53*
CCC(=O)NC(c1cc(Cl)c2cccnc2c1O)C(C)C (centres undefined)	38	53*	0	-17	52*	53*	53*	FLuc counter=10
O=c1oc(-c2ccccc2)nc2c1cnn2-c1ccccc1	28	32	-1	39	39	.	.
CCCCCOc1ccc(CSCCNC(=S)Nc2ccccc2)cc1	5	35	11	23	12	.	.
CC(=O)Nc1ncnc2c1c(-c1ccc(Cl)cc1)nn2C(C)(C)C	-2	73*	-1	17	52*	48*	37	FLuc counter=55*
O=C(c1cccc(C(=O)N(c2ccccn2)C2CCCCC2)c1)N(c1ccccn1)C1CCCCC1	39	31	-2	7	28	.	.
CCOc1ccc(C(C)=O)cc1COC(=O)CNC(=O)C12CC3CC(CC(C3)C1)C2	26	57*	-2	22	50*	35	2
COc1ccc(N=C2S/C(=C\c3ccc(Cl)c([N+](=O)[O-])c3)C(=O)N2CCN(C)C)cc1	40	100*	-2	35	60*	-27	67*	FLuc counter=14
C1C2CC3C1C3C2=NN=C1C2CC3C(C2)C13	.	.	0	.	.	.	.
O=C(CC[C@H]1O[C@@H](n2cnc3c(NC(=O)c4ccccc4)ncnc32)[C@H](O)[C@@H]1O)NCCCN1CCOCC1	.	.	-2	.	.	.	.
CC(=O)c1ccc(NC(=O)COC(=O)CC2CC3CCC2C3)cc1 (centres undefined)	-2	11	6	10	39	.	.
CSc1ccc(CNC(=O)C2CCC(=O)N(CCc3ccc(Cl)cc3)C2)cc1 (centres undefined)	.	.	-1	.	.	.	.
Cc1cn(CC(=O)NCc2ccc3c(c2)OCO3)c(=O)[nH]c1=O	.	.	0	.	.	.	.
Cc1cccc[n+]1CC(=O)/C=C1\N(C)c2ccccc2C1(C)C	13	-1	1	19	14	.	.
O=C(NCc1cccc(F)c1)c1[nH]c(C(F)(F)F)nc1-c1ccccc1	.	.	1	.	.	.	.
COc1ccc(C(C[N+](=O)[O-])c2c(-c3ccccc3)cc3ccccn23)cc1 (centres undefined)	40	96*	1	38	63*	78*	16
Cc1ccc(/C(N)=N/OC(=O)c2cccc(Cn3cc(C(F)(F)F)ccc3=O)c2)cc1	39	89*	2	23	59*	60*	50*	FLuc counter=76*
CCOC(=O)CSC1=C(C#N)C(c2ccc(C)s2)CC(=O)N1 (centres undefined)	-2	61*	1	22	58*	46*	62*	FLuc counter=67*
COc1cccc2c1C(=O)c1c(O)c3c(c(O)c1C2=O)C[C@](O)(C(C)=O)C[C@H]3O[C@@H]1C[C@@H](N)[C@@H](O)[C@@H](C)O1	3	100*	3	-1	51*	44*	100*	FLuc counter=-1
Cc1ccc(-c2[nH]ncc2C(=O)c2cccc(F)c2)c(O)c1	33	9	1	5	30	.	.
CC(C(=O)O)c1ccc(-c2ccccc2)c(F)c1 (centres undefined)	-13	18	0	1	6	.	.
SMILES	tim10-1 inh	Mdm2 MdmX PPI	MPTP block	TIM10 inh	tim23-1 inh	tim23-1 conf	Mdm2-MdmX conf	others
COc1cccc(-c2c(-c3cc(OC)cc(OC)c3)n(C)c3ccc(-c4ccc(OC)nc4)cc23)c1	6	26	2	0	5	.	.
O=C1C=C(c2ccc3cc[nH]c3c2)C[C@@H](c2ccc3c(c2)OCO3)C1	21	57*	2	23	55*	47*	57*	FLuc counter=53*
Cc1cc(C)c2nc(/N=C(\N)NC(=O)Nc3ccccc3)nc(C)c2c1	14	54*	3	20	13	.	48*	FLuc counter=70*
COc1ccc(Nc2nc(N)c([N+](=O)[O-])c(NC3CCCCC3)n2)cc1	39	70*	3	23	62*	52*	12
O=c1c2ccc(Cl)cc2nc(-c2cccc(C(F)(F)F)c2)n1O	33	88*	-1	27	56*	48*	39
Cc1cccc(C(=O)O/N=C(\N)c2ccc(Br)cc2)c1	7	51*	-3	12	96*	51*	-8
Cc1cccc(C)c1-n1nnnc1C1(C)CCC(=O)N1Cc1cccnc1 (centres undefined)	.	.	-1	.	.	.	.
COc1cc(Cc2nc3ccccc3n2C(C)c2nc3ccccc3[nH]2)cc(OC)c1 (centres undefined)	.	.	0	.	.	.	.
Cc1cc(C(=O)N2CCCC(C)(C(=O)NS(=O)(=O)C3CC3)C2)n(C(C)(C)C)n1 (centres undefined)	.	.	-1	.	.	.	.
COc1ccccc1/C=C/C=N/n1c(C2CCCCC2)n[nH]c1=S	19	17	4	34	30	.	.
Nc1c(N(Cc2ccco2)C(=O)c2ccc(Cl)cc2)c(=O)[nH]c(=O)n1Cc1ccccc1	0	-4	-2	16	60*	66*	.
Cc1nn(-c2ccccc2)c(C)c1/C=N/NC(=O)c1cc(C23CC4CC(CC(C4)C2)C3)[nH]n1	24	63*	-1	32	53*	47*	30
Cc1ccc(NC(=O)COC(=O)c2ccco2)cc1S(=O)(=O)N1CCCCC1	.	.	0	.	.	.	.
CCOc1ccccc1C(=O)N/N=C/c1coc2ccc(C)cc2c1=O	28	79*	-2	18	64*	66*	29
CCCC(=O)NC(c1ccc(C(C)C)cc1)c1ccc2cccnc2c1O (centres undefined)	-17	80*	1	-23	57*	63*	88*	FLuc counter=21
CCCCNC(=O)C1(C)CCCCN1C(=O)c1cc(-c2ccccc2)cs1 (centres undefined)	.	.	-1	.	.	.	.
O=C(Nc1ncc(Cc2cccc(Cl)c2)s1)C1CCCO1 (centres undefined)	28	-112	-2	28	50*	43*	.
CC1(C(=O)NS(=O)(=O)c2cccc(OC(F)F)c2)CCN1C(=O)CCc1cccs1 (centres undefined)	.	.	-1	.	.	.	.
CCOc1ccc(CCNC(=O)c2[nH]c(C)c(C(C)=O)c2CC)cc1OCC	19	18	3	9	12	.	.
C/C(=N\NC(=O)c1ccc(Cl)cc1)c1ccccn1	6	96*	0	22	50*	45*	27
O=C(COC(=O)c1nc(Cl)c(Cl)c(Cl)c1Cl)NCc1ccccc1	36	54*	0	31	59*	58*	32
